Source: PubChem BioAssay (Tox21)
Several values for one entry are separate records, joined by “and”; a condition that tells them apart may be missing. Equal values may be shown once. Results filed as inconclusive are left out. Entries that show only a call come without a potency. Where a structure was tested more than once in an assay, its records may differ in their call. Activity calls are given as the source filed them. Unless noted, calls come from the whole dose curve.

Columns and labels:
[1] = qHTS assay to identify small molecule agonists of the sonic hedgehog signaling (Shh) pathway (AID 1259368);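 note: NIH/3T3-derived 3T3Gli1-Luc cells carrying a stable Gli1-driven firefly luciferase reporter; series mostly up to about 92 µM; nearly all actives have a fitted effect of over 15% in size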
Outline: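 Following a 24 hr incubation with DMSO-dissolved compounds at 37 C, 5% CO2, Gli1-Luc NIH/3T3-derived cells received luciferase reagent for 30 min at room temperature prior to luminescence measurement.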

[2] = qHTS assay to identify small molecule antagonists of the sonic hedgehog signaling (Shh) pathway (AID 1259369); note: nearly all actives have a fitted effect of over 45% in size; note: potency is the fitted concentration of half-maximal effect
Outline: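 Read-out is luminescence from a firefly luciferase gene controlled by the Gli1 response element, in 3T3Gli1-Luc cells pre-incubated 4hr then exposed to compounds and conditioned medium for 24hr.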

[3] = target: Estrogen receptor beta (Homo sapiens) (UniProt Q92731); assay: qHTS assay to identify small molecule agonists of the estrogen receptor beta (ER-beta) signaling pathway (AID 1259377; active = well fitted activation curve with a large enough effect in the signal ratio in the repeat runs, not every such curve was filed as active; the % refers to the signal ratio)
Outline: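 ER-beta-UAS-bla HEK293T cells in medium with 2% charcoal-stripped FBS were exposed to compounds for 16 h at 37C. Beta-lactamase reporter activity was read as fluorescence after 2 h with LiveBLAzer B/G FRET substrate at room temperature.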

[4] = target: Estrogen receptor beta (Homo sapiens) (UniProt Q92731); assay: qHTS assay to identify small molecule antagonists of the estrogen receptor beta (ER-beta) signaling pathway (AID 1259378; active = well fitted inhibition curve with a large enough effect in the signal ratio in the repeat runs, not every such curve was filed as active; the % refers to the signal ratio)
Outline: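 ER-beta-UAS-bla HEK293T cells in 2% charcoal-stripped FBS medium treated with compound plus 1nM final 17-beta-estradiol for 16 hr at 37C. Beta-lactamase reporter read by FRET substrate fluorescence after 2 hours at room temperature.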

[5] = qHTS assay to identify small molecule agonists of the androgen receptor (AR) signaling pathway in the presence of an antagonist - cell viability counter screen (AID 1259379; active = well fitted curve in the direction sought with a large enough effect in the repeat runs; an effect the other way counts as inactive or inconclusive; note: nearly all actives have a fitted effect of over 25% in size; note: potency is the fitted concentration of half-maximal effect)
Outline: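 Each compound was tested at 15 concentrations on MDA-kb2 cells in the presence of 3.0uM nilutamide. Viability was measured by CellTiter-Fluor fluorescence after a 16 hr incubation at 37C in a CO2-free atmosphere.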

[6] = qHTS assay to identify small molecule agonists of the estrogen receptor beta (ER-beta) signaling pathway - cell viability counter screen (AID 1259380; active = well fitted curve in the direction sought with a large enough effect in the repeat runs; an effect the other way counts as inactive or inconclusive; note: nearly all actives have a fitted effect of over 30% in size; note: potency is the fitted concentration of half-maximal effect)
Outline: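 Compounds dissolved in DMSO were pin-transferred onto ER-beta-UAS-bla HEK293T cells that had settled 6 hr, and exposure ran 16 hr at 37C. Following the reporter read, CellTiter-Glo luminescence after 30 min at room temperature indicated cytotoxicity.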

[7] = qHTS assay to identify small molecule antagonists of the estrogen receptor beta (ER-beta) signaling pathway - cell viability counter screen (AID 1259382; active = well fitted curve in the direction sought with a large enough effect in the repeat runs; an effect the other way counts as inactive or inconclusive; note: series mostly up to about 92 µM; nearly all actives have a fitted effect of over 55% in size)
Outline: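 CellTiter-Glo ATP luminescence measured after the LiveBLAzer read in the same wells; ER-beta-UAS-bla HEK293T cells, 16 hr compound treatment with 1nM 17-beta-estradiol agonist at 37C, 5% CO2.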

[8] = target: Estrogen receptor (Homo sapiens) (UniProt P03372); assay: qHTS assay to identify small molecule agonists of the estrogen receptor alpha (ER-alpha) signaling pathway in the presence of an antagonist (AID 1259383); note: nearly all actives have a fitted effect of over 15% in size; note: potency is the fitted concentration of half-maximal effect; for activation: top concentration of the series differs between compounds
Outline: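 Luminescent ERE-luciferase reporter, VM7Luc4E2 cells (endogenous ER-alpha); 10.0nM ICI-182,780 final; 15-point compound titration; 22hr at 37C; ONE-Glo, 30min RT.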

[9] = qHTS assay to identify small molecule agonists of the estrogen receptor alpha (ER-alpha) signaling pathway in the presence of an antagonist - cell viability counter screen (AID 1259386; active = well fitted curve in the direction sought with a large enough effect in the repeat runs; an effect the other way counts as inactive or inconclusive;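 note: cells exposed to compounds for 22 h at 37 °C before the viability read; nearly all actives have a fitted effect of over 30% in size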; note: potency is the fitted concentration of half-maximal effect)
Outline: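 Using estrogen-depleted VM7Luc4E2 cells, the 15-concentration compound series was applied together with 10.0nM ICI-182,780 and incubated 22hr at 37C/5% CO2. Cell viability was then scored by CellTiter-Fluor.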

[10] = target: Progesterone receptor (Homo sapiens) (UniProt P06401); assay: qHTS assay to identify small molecule agonists of the progesterone receptor (PR) signaling pathway (AID 1346784); note: nearly all actives have a fitted effect of over 30% in size
Outline: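 PR-UAS-bla HEK 293T cells (beta-lactamase reporter under UAS) in 2% charcoal-stripped FBS, dosed with 23 nL compound after 6 hr, incubated 16hr at 37C. LiveBLAzer B/G FRET substrate added, fluorescence read after 2 hours.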

[11] = target: Progesterone receptor (Homo sapiens) (UniProt P06401); assay: qHTS assay to identify small molecule antagonists of the progesterone receptor (PR) signaling pathway (AID 1346795; active = well fitted inhibition curve with a large enough effect in the signal ratio in the repeat runs, not every such curve was filed as active; the % refers to the signal ratio)
Outline: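 PR-UAS-bla HEK293T cells with beta-lactamase reporter under UAS control, in 2% charcoal-stripped FBS, treated with compounds plus 1 nM promegestone (R5020, final) for 16 hr at 37C. Read-out: FRET beta-lactamase substrate fluorescence after 2 hr at room temperature.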

[12] = qHTS assay to identify small molecule antagonists of the progesterone receptor (PR) signaling pathway - cell viability counter screen (AID 1346798; active = well fitted curve in the direction sought with a large enough effect in the repeat runs; an effect the other way counts as inactive or inconclusive; note: series mostly up to about 92 µM; nearly all actives have a fitted effect of over 50% in size)
Outline: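 PR-UAS-bla HEK293T cells, 3,000/well in 2% charcoal-stripped FBS medium, dosed with compounds plus R5020 agonist and incubated 16 h at 37C. Viability then measured in the same wells by CellTiter-Glo luminescence after 30 min at RT.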

[13] = qHTS assay to identify small molecule agonists of the progesterone receptor (PR) signaling pathway - cell viability counter screen (AID 1346799); note: nearly all actives have a fitted effect of over 45% in size
Outline: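 Counter screen in the PR-UAS-bla HEK293T wells (2% charcoal-stripped FBS, 16 h compound exposure at 37 C) after the bla read. CellTiter-Glo added, 30 min at room temperature, luminescence read as cell viability.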

[14] = qHTS assay to identify small molecule agonists of the TGF-beta/Smad signaling pathway - cell viability counter screen (AID 1346829; active = well fitted curve in the direction sought with a large enough effect in the repeat runs; an effect the other way counts as inactive or inconclusive; note: top concentration of the series differs between compounds; nearly all actives have a fitted effect of over 45% in size)
Outline: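 After overnight seating at 37 C and 5% CO2, reporter cells got compounds for 5 hr and FRET substrate for 2 hr; cell viability then came from CellTiter-Glo luminescence.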

[15] = qHTS assay to identify small molecule agonists of the TGF-beta/Smad signaling pathway (AID 1346859; active = well fitted activation curve with a large enough effect in the signal ratio in the repeat runs, not every such curve was filed as active; the % refers to the signal ratio; note: series mostly up to about 77 µM)
Outline: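 SBE-bla HEK293T cells plated overnight, then compound exposure for 5 h at 37 C. Beta-lactamase reporter read with LiveBLAzer B/G FRET substrate after 2 h at room temperature, fluorescence at 405 nm excitation, 460/530 nm emission.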

[16] = target: Thyrotropin-releasing hormone receptor (Homo sapiens) (UniProt P34981); assay: qHTS assay to identify small molecule antagonists of the thyrotropin-releasing hormone receptor (TRHR) signaling pathway (AID 1346877; active = well fitted inhibition curve with a large enough effect in the repeat runs, not every such curve was filed as active; note: series mostly up to about 51 µM)
Outline: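 Calcium signal in dye-loaded TRHR/HEK293 cells; compounds added 5 min before TRH (1 nM final); fluorescence monitored 3 min at 1 s steps.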

[17] = qHTS assay to identify small molecule agonists or antagonists of the thyroid stimulating hormone receptor (TSHR) signaling pathway - wild type cell line counter screen (AID 1259384)
Outline: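 Wild-type Hek293 cells, 800/well, 18 h at 37C, then compound with Ro20-1724 for 30 min RT. cAMP by HTRF (cAMP-d2/anti-cAMP cryptate), 1 h RT, fluorescence read. 15 concentrations, triplicates.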

[18] = target: Thyrotropin receptor (Homo sapiens) (UniProt P16473); assay: qHTS assay to identify small molecule antagonists of the thyroid stimulating hormone receptor (TSHR) signaling pathway (AID 1259385); note: nearly all actives have a fitted effect of over 20% in size
Outline: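 TSHR-HEK293 cells (800/well) plated 18 h, then compounds with Ro20-1724 and TSH at 1.5 ng/mL final, 30 min at room temperature. cAMP quantified by HTRF (cAMP-d2/anti-cAMP-cryptate, 1 h); 15 concentrations in triplicate.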

[19] = qHTS assay to identify small molecule antagonists of the TGF-beta/Smad signaling pathway - cell viability counter screen (AID 1346824; active = well fitted curve in the direction sought with a large enough effect in the repeat runs; an effect the other way counts as inactive or inconclusive; note: nearly all actives have a fitted effect of over 50% in size)
Outline: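 SBE-bla HEK 293T cells, incubated overnight, then compound plus 0.25 ng/mL TGF-beta1 (stock added) for 5 hr at 37 C. Viability was read in the same wells by CellTiter-Glo luminescence after 30 min at room temperature.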

[20] = target: Androgen receptor (Homo sapiens) (UniProt P10275); assay: qHTS assay to identify small molecule agonists of the androgen receptor (AR) signaling pathway in the presence of an antagonist (AID 1259381); note: nearly all actives have a fitted effect of over 15% in size
Outline: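 Plated MDA-kb2 cells (3,000/well) were pre-incubated 5hr, given nilutamide (3.0uM final) or buffer, then dosed with compounds in DMSO at 15 concentrations. Luciferase activity was quantified by luminescence after 16hr at 37C.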

Thyrotropin receptor (Homo sapiens), sequence (P16473 whole entry, looked up): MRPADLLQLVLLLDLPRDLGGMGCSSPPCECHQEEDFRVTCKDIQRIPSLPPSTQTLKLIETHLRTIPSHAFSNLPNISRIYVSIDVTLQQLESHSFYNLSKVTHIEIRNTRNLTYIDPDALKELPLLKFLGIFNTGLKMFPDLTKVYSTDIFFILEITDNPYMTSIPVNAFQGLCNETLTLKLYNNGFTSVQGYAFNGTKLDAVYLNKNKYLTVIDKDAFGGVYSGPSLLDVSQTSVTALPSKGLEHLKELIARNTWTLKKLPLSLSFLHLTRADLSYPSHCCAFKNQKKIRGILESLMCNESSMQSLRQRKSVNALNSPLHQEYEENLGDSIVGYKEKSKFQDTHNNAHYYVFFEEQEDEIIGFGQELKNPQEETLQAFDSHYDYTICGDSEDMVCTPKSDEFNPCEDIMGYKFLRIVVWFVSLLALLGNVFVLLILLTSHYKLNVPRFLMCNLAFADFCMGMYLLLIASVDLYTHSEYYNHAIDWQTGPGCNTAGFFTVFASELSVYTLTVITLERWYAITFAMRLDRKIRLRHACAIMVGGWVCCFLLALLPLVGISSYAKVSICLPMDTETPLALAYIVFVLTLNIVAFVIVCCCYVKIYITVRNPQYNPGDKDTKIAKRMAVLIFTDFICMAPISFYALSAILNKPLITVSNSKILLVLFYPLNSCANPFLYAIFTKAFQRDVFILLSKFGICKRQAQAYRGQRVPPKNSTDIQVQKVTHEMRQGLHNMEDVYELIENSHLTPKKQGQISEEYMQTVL
Thyrotropin-releasing hormone receptor (Homo sapiens), sequence (P34981 whole entry, looked up): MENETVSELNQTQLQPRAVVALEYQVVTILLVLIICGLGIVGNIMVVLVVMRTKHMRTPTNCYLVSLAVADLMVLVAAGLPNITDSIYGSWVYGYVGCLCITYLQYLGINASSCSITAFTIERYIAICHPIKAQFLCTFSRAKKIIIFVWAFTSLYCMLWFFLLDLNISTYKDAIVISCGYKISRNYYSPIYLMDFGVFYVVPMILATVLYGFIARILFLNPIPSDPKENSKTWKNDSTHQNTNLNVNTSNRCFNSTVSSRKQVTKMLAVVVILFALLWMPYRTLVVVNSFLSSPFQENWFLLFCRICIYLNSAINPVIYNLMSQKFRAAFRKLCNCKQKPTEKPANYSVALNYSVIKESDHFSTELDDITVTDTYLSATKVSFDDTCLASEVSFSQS
Estrogen receptor (Homo sapiens), sequence (P03372 whole entry, looked up): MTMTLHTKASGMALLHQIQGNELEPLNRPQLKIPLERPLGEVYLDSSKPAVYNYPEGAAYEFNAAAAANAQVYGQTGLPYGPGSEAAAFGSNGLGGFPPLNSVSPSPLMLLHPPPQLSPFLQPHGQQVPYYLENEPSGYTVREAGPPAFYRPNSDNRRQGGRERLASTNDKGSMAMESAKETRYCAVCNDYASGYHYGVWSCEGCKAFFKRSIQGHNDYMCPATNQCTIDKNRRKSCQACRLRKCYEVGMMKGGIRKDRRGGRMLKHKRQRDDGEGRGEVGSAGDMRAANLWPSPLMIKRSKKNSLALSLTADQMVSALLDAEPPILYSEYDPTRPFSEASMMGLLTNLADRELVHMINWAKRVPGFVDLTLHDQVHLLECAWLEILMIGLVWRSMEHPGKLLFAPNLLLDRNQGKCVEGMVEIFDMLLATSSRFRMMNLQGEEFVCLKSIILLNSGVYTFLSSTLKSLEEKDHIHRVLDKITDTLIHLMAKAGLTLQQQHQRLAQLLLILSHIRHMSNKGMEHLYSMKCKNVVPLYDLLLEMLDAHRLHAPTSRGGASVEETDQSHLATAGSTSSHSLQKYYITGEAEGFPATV
Estrogen receptor beta (Homo sapiens), sequence (Q92731 whole entry, looked up): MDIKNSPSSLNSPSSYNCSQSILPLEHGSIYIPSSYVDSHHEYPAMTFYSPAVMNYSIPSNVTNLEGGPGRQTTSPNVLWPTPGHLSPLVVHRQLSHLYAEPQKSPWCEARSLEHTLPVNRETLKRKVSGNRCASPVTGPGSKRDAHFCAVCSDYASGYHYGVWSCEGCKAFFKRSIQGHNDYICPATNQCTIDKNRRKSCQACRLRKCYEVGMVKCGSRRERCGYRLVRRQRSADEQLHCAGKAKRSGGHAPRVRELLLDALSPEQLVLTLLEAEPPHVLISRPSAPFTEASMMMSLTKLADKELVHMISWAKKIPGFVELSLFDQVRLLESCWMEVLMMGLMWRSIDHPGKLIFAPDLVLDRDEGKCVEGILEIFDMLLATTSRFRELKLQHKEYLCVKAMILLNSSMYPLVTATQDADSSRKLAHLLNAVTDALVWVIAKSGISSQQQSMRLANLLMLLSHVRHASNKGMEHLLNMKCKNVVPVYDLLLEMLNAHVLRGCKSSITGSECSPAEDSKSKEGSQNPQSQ
Androgen receptor (Homo sapiens), sequence (P10275 whole entry, looked up): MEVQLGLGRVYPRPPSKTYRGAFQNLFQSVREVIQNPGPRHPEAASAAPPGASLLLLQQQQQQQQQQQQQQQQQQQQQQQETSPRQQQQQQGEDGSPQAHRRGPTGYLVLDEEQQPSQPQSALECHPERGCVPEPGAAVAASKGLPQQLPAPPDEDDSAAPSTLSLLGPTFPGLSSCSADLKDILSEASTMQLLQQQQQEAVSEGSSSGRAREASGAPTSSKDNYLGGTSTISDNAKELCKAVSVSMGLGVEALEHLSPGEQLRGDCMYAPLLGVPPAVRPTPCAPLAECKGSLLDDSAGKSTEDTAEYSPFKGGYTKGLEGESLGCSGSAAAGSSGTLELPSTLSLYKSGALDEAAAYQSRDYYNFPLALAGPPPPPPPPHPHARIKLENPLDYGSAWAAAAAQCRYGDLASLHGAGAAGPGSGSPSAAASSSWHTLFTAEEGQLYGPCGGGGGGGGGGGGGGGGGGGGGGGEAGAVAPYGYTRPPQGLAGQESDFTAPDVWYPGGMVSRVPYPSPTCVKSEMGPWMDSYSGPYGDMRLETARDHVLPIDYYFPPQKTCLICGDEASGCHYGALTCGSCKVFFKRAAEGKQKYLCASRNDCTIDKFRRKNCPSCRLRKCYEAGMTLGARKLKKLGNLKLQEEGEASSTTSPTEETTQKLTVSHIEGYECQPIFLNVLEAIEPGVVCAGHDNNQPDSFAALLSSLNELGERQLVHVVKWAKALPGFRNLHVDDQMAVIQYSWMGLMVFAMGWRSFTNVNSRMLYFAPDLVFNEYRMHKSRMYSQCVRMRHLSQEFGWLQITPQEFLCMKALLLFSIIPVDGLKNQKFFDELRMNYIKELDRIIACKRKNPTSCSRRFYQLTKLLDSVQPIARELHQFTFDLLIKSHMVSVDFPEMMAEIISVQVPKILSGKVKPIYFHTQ
Progesterone receptor (Homo sapiens), sequence (P06401 whole entry, looked up): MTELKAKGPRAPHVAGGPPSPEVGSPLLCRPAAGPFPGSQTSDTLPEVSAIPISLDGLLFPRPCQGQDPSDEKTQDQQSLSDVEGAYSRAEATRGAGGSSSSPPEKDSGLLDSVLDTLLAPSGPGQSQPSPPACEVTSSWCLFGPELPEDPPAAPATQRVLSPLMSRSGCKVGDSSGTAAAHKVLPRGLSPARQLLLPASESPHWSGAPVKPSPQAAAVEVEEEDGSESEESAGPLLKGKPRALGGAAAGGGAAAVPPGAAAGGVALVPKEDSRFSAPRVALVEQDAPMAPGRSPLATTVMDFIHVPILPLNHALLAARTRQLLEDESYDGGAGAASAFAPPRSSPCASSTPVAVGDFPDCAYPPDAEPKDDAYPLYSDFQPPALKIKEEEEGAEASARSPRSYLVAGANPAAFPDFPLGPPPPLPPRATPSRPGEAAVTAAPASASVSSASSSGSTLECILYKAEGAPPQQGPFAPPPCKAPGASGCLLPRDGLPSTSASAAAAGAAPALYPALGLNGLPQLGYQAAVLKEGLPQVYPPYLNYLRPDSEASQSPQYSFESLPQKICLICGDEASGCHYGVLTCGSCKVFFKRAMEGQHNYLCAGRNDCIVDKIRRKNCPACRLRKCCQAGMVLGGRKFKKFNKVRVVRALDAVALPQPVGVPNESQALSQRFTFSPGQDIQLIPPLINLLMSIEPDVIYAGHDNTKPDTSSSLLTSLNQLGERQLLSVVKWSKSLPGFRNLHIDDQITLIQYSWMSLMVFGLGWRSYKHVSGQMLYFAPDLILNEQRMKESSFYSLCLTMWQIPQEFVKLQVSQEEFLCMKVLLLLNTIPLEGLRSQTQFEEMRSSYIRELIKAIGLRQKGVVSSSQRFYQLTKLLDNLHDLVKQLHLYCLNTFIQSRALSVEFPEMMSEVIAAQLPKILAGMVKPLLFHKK

Compound | outcome [1] | Potency [2] | Potency [3] | Potency [4] | Potency [5] | Potency [6] | Potency [7] | Potency [8] | Potency [9] | Potency [10] | Potency [11] | Potency [12] | Potency [13] | Potency [14] | outcome [15] | outcome [16] | outcome [17] | outcome [18] | Potency [19] | Potency [20]
NCCc1ccc(O)c(O)c1 | inactive | 866 nM (active) | inactive | inactive | 54.6 µM (active) and inactive | inactive | inactive | inactive | 27.4 µM (active) and inactive | inactive | inactive | inactive | inactive | inactive | inactive | inactive | – | – | – | –
CCc1ccccc1O | inactive | inactive | inactive | inactive | inactive | – | inactive | inactive | inactive | inactive | inactive | inactive | inactive | inactive | inactive | inactive | inactive | inactive | inactive | –
CCCCC(CC)C(=O)OCCOCCOCCOC(=O)C(CC)CCCC (stereo unspecified) | inactive | inactive | inactive | inactive | inactive | – | inactive | inactive | inactive | inactive | inactive | inactive | inactive | inactive | inactive | inactive | inactive | inactive | inactive | inactive
O=S(=O)(O)CCS | inactive | inactive | inactive | inactive | inactive | – | inactive | inactive | inactive | inactive | inactive | inactive | inactive | inactive | inactive | inactive | inactive | inactive | – | –
OC1CCCC1 | inactive | inactive | inactive | inactive | inactive | – | inactive | inactive | inactive | inactive | inactive | inactive | inactive | inactive | inactive | inactive | inactive | inactive | inactive | –
O=Nc1ccc(O)cc1 | inactive | inactive | inactive | inactive | 47.4 µM (active) and inactive | – | inactive | inactive | 47.4 µM (active) and inactive | – | – | inactive | inactive | inactive | inactive | inactive | inactive | inactive | inactive | inactive
CC(=O)CCc1ccccc1 | inactive | inactive | inactive | inactive | inactive | inactive | inactive | – | inactive | inactive | inactive | inactive | inactive | inactive | inactive | – | inactive | inactive | inactive | –
CC1Cc2ccccc2N1NC(=O)c1ccc(Cl)c(S(N)(=O)=O)c1 (stereo unspecified) | inactive | inactive | inactive | inactive | inactive | inactive | inactive | inactive | inactive | inactive | inactive | inactive | inactive | inactive | inactive | inactive | inactive | inactive | inactive | –
CCCCC/C=C\C/C=C\CCCCCCCC(=O)OC | inactive | inactive and 24.3 µM (active) | inactive | inactive | inactive | inactive and 48.6 µM (active) | inactive | inactive | inactive | inactive | inactive | inactive | inactive | inactive | inactive | – | inactive | inactive | inactive | –
NC(=O)NNc1ccccc1 | inactive | inactive | inactive | inactive | inactive | inactive | inactive | – | inactive | inactive | inactive | inactive | inactive | inactive | inactive | inactive | inactive | inactive | – | –
NS(=O)(=O)c1cc2c(cc1Cl)NC=NS2(=O)=O | inactive | inactive | inactive | inactive | inactive | inactive | inactive | inactive | inactive | inactive | inactive | inactive | inactive | inactive | inactive | inactive | inactive | inactive | – | –
Nc1nc2ncc(CNc3ccc(C(=O)N[C@@H](CCC(=O)O)C(=O)O)cc3)nc2c(=O)[nH]1 | inactive | inactive | inactive | inactive | inactive | inactive | inactive | – | inactive | inactive | inactive | inactive | inactive | inactive | inactive | – | inactive | inactive | inactive | inactive
O=[N+]([O-])c1cccc(Cl)c1 | inactive | inactive | inactive | inactive | inactive | inactive | inactive | 67.4 µM (active) and inactive | inactive | inactive | inactive | inactive | inactive | inactive | inactive | inactive | inactive | inactive | – | –
COCC(=O)O | inactive | 1.25 µM (active) and inactive | inactive | inactive | inactive | inactive | inactive | inactive | inactive | inactive | inactive | inactive | inactive | inactive | inactive | – | inactive | inactive | – | –
CC(C)(C)C1CCC(O)CC1 (stereo unspecified) | inactive | inactive | inactive | inactive | inactive | inactive | inactive | inactive | inactive | inactive | inactive | inactive | inactive | inactive | inactive | inactive | inactive | inactive | inactive | –
